Inconclusive results are not listed. A number with no mark means an inactive call. Calls of active or inactive are those of the source. Calls follow the shape of the dose curve; as a rule, active = well fitted curve in the direction sought with a large enough effect; inconclusive = small, poorly fitted or top-dose-only effect, or another doubt; inactive = no such curve, though single readings can be large; an effect the other way counts as inactive or inconclusive. Residues, ends and D or L forms follow the SMILES beside them. *: point of attachment. Cbz = O=C(OCc1ccccc1)*

Assay [1] in a line: NS1 protein of Zika virus - qHTS assay to identify small molecule inhibitors in human HEK 293 cells (AID 1347053). Also: nearly all actives have a fitted effect of over 55% in size. The essentials:
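Inhibition of NS1 expression was scored in HEK 293 cells given compound 1 h ahead of MR766 virus (MOI = 0.5). Following 24 h at 37 C, two anti-NS1 antibodies generated a TR-FRET signal, scaled between uninfected and infected controls.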

Assay [2] in a line: qHTS of pediatric cancer cell lines to identify multiple opportunities for drug repurposing: Primary screen for TC32 cells (AID 1347089). Also: nearly all actives have a fitted effect of over 60% in size. As to activity change, negative = cytotoxic: % is scaled to controls: 0 for no effect and ±100 for the full control effect. The gist of the method:
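In the primary qHTS, MIPE compounds were tested at 11 concentrations (0.78 nM to 46 µM) and NPC compounds at 8 (0.59 nM to 46 µM) on TC32 cells for 48 h. CellTiter-Glo luminescence gave viability.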
(In general: In qHTS, concentration-response curves come from the screen itself.)

Assay [3] is described as follows: qHTS of pediatric cancer cell lines to identify multiple opportunities for drug repurposing: Primary screen for DAOY cells (AID 1347090). Also: nearly all actives have a fitted effect of over 55% in size.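 As to activity change, negative = cytotoxic: series mostly up to about 46 µM; plate controls were DMSO for no effect and bortezomib for full effect.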 The essentials:
(§1)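 Viability measured as metabolically active cells via CellTiter-Glo luminescence following 48 hours of compound exposure, 11-point dilutions in confirmatory testing. 500-1,000 cells/well plated 5 hours before dosing; controls were DMSO and 2.3 µM bortezomib.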

Assay [4] is described as follows: qHTS of pediatric cancer cell lines to identify multiple opportunities for drug repurposing: Primary screen for A673 cells (AID 1347092). Also: nearly all actives have a fitted effect of over 45% in size. As to activity change, negative = cytotoxic: % is scaled to controls: 0 for no effect and ±100 for the full control effect. The essentials: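 48 h compound exposure, A673, 500-1,000 cells/well, 37 degrees C/5% CO2. MIPE: 11-point, 0.78 nM-46 µM; NPC: 8-point, 0.59 nM-46 µM (final). Readout CellTiter-Glo luminescence after 15 min RT.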
A short description of assay [5]: qHTS of pediatric cancer cell lines to identify multiple opportunities for drug repurposing: Primary screen for SK-N-MC cells (AID 1347093).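 As to activity change, negative = cytotoxic: series mostly up to about 46 µM; plate controls were DMSO neutral control for no effect and bortezomib for full effect.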 The essentials:
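Metabolically active cells were quantified by ATP-dependent luminescence (CellTiter-Glo, 15 min at room temperature) following 48 h treatment. Cells had been plated at 500-1,000 per well and settled for 5 h beforehand.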

Assay [6] is described as follows: qHTS of pediatric cancer cell lines to identify multiple opportunities for drug repurposing: Primary screen for SJ-GBM2 cells (AID 1347091).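 As to activity change, negative = cytotoxic: plate controls were DMSO neutral control for no effect and bortezomib for full effect.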 The gist of the method: as §1
Potency is read from the fitted curve at half-maximal effect.

With `C[C@H](CCC(=O)O)[C@H]1CCC2C3C[C@H](O)[C@@H]4C[C@H](O)CC[C@]4(C)C3CC[C@@]21C` (stereo partly specified), the Potency entry in assay [1], in assay [2], in assay [3], in assay [4] and in assay [5] was “inactive” in each case.

On to `C[C@]12CCC(=O)C=C1[C@@H]1CC1[C@H]1[C@H]3[C@@H]4C[C@H]4[C@@]4(CCC(=O)O4)[C@@]3(C)CC[C@H]12` (stereo partly specified), for which the Potency entry in assay [1], in assay [2], in assay [3] and in assay [4] was “inactive” in each case.

Consider `CCN1CCN(C(=O)N[C@H](C(=O)N[C@@H]2C(=O)N3C(C(=O)O)=C(CSc4nnnn4C)CS[C@@H]23)c2ccc(O)cc2)C(=O)C1=O`, for which, in assay [1], the Potency entry is “inactive”. The activity change, negative = cytotoxic in assay [2] is 13.6% [at 9.17 µM]; in assay [3], 8.24% [at 9.22 µM]; in assay [4], 6.36% [at 9.22 µM]; in assay [5], -14.8% [at 9.22 µM].

Consider `CC(C)C[C@@H](C=O)NC(=O)[C@H](CC(C)C)NC(=O)[C@H](CC(C)C)NC(=O)OCc1ccccc1` (Cbz-Leu-Leu-Leu-aldehyde), for which the Potency in assay [1] was 1660 nM (active); in assay [2], 2340 nM (active); in assay [3] it was 743 nM (active); in assay [6] it was 105 nM (active); in assay [5] it was 83.3 nM (active).

For `Nc1ccn(C[C@@H](CO)OCP(=O)(O)O)c(=O)n1`, the Potency result in assay [1], in assay [2], in assay [3], in assay [6] and in assay [5] was “inactive” in each case.

Turning to `O=C(NNC(=O)c1ccc(CNS(=O)(=O)c2ccc(F)c(Cl)c2)cc1)c1ccccc1`, the Potency entry in assay [1], in assay [2], in assay [3], in assay [6] and in assay [5] was “inactive” throughout.

For the compound `C=CC(=O)Nc1ccc2ncnc(Nc3ccc(OCc4cccc(F)c4)c(Cl)c3)c2c1`, the Potency in assay [1] is 10500 nM (active); in assay [2] it was 4660 nM (active); in assay [3], 46.9 nM (active); in assay [4], 1 nM (active); in assay [5], 16.6 nM (active).

For `CN(C)c1ccc2cc(C(=O)N[C@@H](CCCN=C(N)CCl)C(=O)NCc3ccccc3)ccc2c1`, the Potency result in assay [1] and in assay [2] was “inactive” in each case. For the same compound, the Potency in assay [3] was 7430 nM (active); in assay [6], 20900 nM (active); in assay [5], 3320 nM (active).

Take `CC(C)N1[N]C(=C2C=c3cc(O)ccc3=N2)c2c(N)ncnc21`: the Potency in assay [1] was 4690 nM (active); in assay [2], 2940 nM (active); in assay [3] it was 5900 nM (active); in assay [6] it was 93.5 nM (active); in assay [5], 148 nM (active).

For `CC(=O)N[C@H]1[C@@H]([C@H](O)[C@H](O)CO)OC(C(=O)O)=C[C@@H]1N=C(N)N`, the Potency entry in assay [1], in assay [2], in assay [3], in assay [6] and in assay [5] was “inactive” each time.

Turning to `Cc1cnc(Nc2ccc(N3CCN(C)CC3)cc2)nc1Nc1cccc(S(=O)(=O)NC(C)(C)C)c1`, the Potency in assay [1] is 16600 nM (active); in assay [2], 10400 nM (active); in assay [3] it was 14800 nM (active); in assay [4] it was 1180 nM (active); in assay [5], 1050 nM (active).

For the compound `O=C(NC1CC1)c1cccc(-c2ccc3c(NC(=O)C4CC4)n[nH]c3c2)c1`, in assay [1], the Potency result was “inactive”. The Potency is 9300 nM (active) in assay [2]; 1180 nM (active) in assay [3]; 13200 nM (active) in assay [6]; 372 nM (active) in assay [4]; 372 nM (active) in assay [5].

For the compound `OC[C@@H](O)[C@@H](O)[C@H](O)[C@@H](O)CO`, the Potency result in assay [1], in assay [2], in assay [3], in assay [4] and in assay [5] was “inactive” in each case.

Regarding `CC[C@H](CC[C@@H](C)[C@H]1CC[C@H]2[C@@H]3CC=C4C[C@@H](O)CC[C@]4(C)[C@@H]3CC[C@]12C)C(C)C`, the Potency entry in assay [1], in assay [2], in assay [3] and in assay [4] was “inactive” throughout.

`Cc1coc2c1C(=O)C(=O)c1c-2ccc2c(C)cccc12`: the Potency result in assay [1], in assay [2], in assay [3], in assay [4] and in assay [5] was “inactive” each time.

As to `CCNC(=O)c1cc2c(-c3cc(OCCN4CCCC4)c(Cl)cc3Cl)nc(N)nc2s1`, the Potency result in assay [1] was “inactive”. Besides, the Potency in assay [2] was 3700 nM (active); in assay [6], 2090 nM (active); in assay [5], 2640 nM (active).

Regarding `COc1cc2ncnc(Nc3cccc(Br)c3)c2cc1OC`, the Potency result in assay [1] and in assay [2] was “inactive” throughout. Moreover, the Potency is 5.9 nM (active) in assay [4] and 11.8 nM (active) in assay [5].

With `CC(=CC(=O)Nc1ccccc1C(=O)O)c1ccc2ccccc2c1`, the Potency in assay [1] was 14800 nM (active); in assay [5] it was 8330 nM (active). Besides, the Potency entry in assay [2] and in assay [6] was “inactive” in each case.

Take `CC1(C)O[C@@H]2C[C@H]3[C@@H]4CCC5=CC(=O)C=C[C@]5(C)[C@@H]4[C@@H](O)C[C@]3(C)[C@]2(C(=O)CO)O1`: the Potency result in assay [1], in assay [2] and in assay [3] was “inactive” in each case. For the same compound, the Potency in assay [5] was 29600 nM (active).

On to `N=c1ccn2c(n1)O[C@H]1[C@@H](O)[C@@H](CO)O[C@H]12`, for which the Potency entry in assay [1] is “inactive”. The Potency in assay [2] was 1040 nM (active); in assay [4], 372 nM (active); in assay [5], 11800 nM (active).

Take `O=C1NC(=O)[C@@H](c2cn3c4c(cccc24)CCC3)[C@H]1c1c[nH]c2ccccc12`: the Potency in assay [1] was 6620 nM (active); in assay [2] it was 2340 nM (active); in assay [6], 83.3 nM (active); in assay [4] it was 235 nM (active); in assay [5], 46.9 nM (active).

For the compound `c1coc(CNc2ncnc3nc[nH]c23)c1`, the Potency entry in assay [1], in assay [2], in assay [3] and in assay [5] was “inactive” each time.

Take `CC(C)(O)CC[C@@H](O)[C@](C)(O)[C@H]1CC[C@@]2(O)C3=CC(=O)[C@@H]4C[C@@H](O)[C@@H](O)C[C@]4(C)[C@@H]3CC[C@]12C`: the Potency result in assay [1], in assay [3] and in assay [6] was “inactive” in each case.

The values are drawn from PubChem BioAssay (NCATS).
